In PubChem BioAssay AID1159580 (chemical genetic matrix, 2015):
Values joined by “and” are separate entries in the source; they are usually repeats but may differ in a detail not shown here. Equal entries are not always repeated. About 2,000 (36%) of roughly 5,500 compounds were called active. Inconclusive results (about 18%) are left out. Rule as the data show it: active = normalized growth mostly below about 0.91 (no sharp cut-off); inconclusive = no clear call, values can overlap the other calls; inactive = mostly above about 0.92. The list shows a part of the results.

Assay: chemical genetic growth profiling, strain panel (AID 1159580);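 also: tested at 20 µM; growth read once vehicle control cultures reached saturation at 30 °C; 1 = growth at the plate median or of vehicle wells; lower values mean less growth of the strain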
Conditions: S. cerevisiae deletion strains, growth OD

Measured: normalized growth

COC(=O)C1=CCCN(C)C1
inactive: locus YAL013W, strain DEP1, stronger effect = lower value 1 and 1.01 | locus YAL021C, strain ccr4, stronger effect = lower value 1.03 | locus YAL026C, strain drs2, stronger effect = lower value 1.02 | locus YAL030W, strain snc1, stronger effect = lower value 1 | locus YAL040C, strain CLN3, stronger effect = lower value 0.997 | locus YBL061C, strain skt5, stronger effect = lower value 1.02 | locus YBR009C, strain hhf1, stronger effect = lower value 0.986 | locus YBR021W, strain FUR4, stronger effect = lower value 1 | locus YBR023C, strain chs3, stronger effect = lower value 1.02 | locus YBR171W, strain sec66, stronger effect = lower value 1.02 | locus YBR229C, strain ROT2, stronger effect = lower value 0.954 | locus YBR231C, strain swc5, stronger effect = lower value 0.999 | locus YBR279W, strain paf1, stronger effect = lower value 1.02 | locus YCL011C, strain gbp2, stronger effect = lower value 1.01 | locus YCL016C, strain dcc1, stronger effect = lower value 1.02 | locus YCL029C, strain bik1, stronger effect = lower value 0.983 | locus YCL069W, strain vba3, stronger effect = lower value 0.988 | locus YCR088W, strain abp1, stronger effect = lower value 1.01 | locus YDL005C, strain med2, stronger effect = lower value 0.998 | locus YDL035C, strain GPR1, stronger effect = lower value 0.993 | locus YDL040C, strain nat1, stronger effect = lower value 0.993 | locus YDL074C, strain BRE1, stronger effect = lower value 0.99 | locus YDL101C, strain DUN1, stronger effect = lower value 0.976 | locus YDL134C, strain PPH21, stronger effect = lower value 0.969 | locus YDL185W, strain tfp1, stronger effect = lower value 0.992 | locus YDL192W, strain arf1, stronger effect = lower value 0.983 | locus YDR001C, strain nth1, stronger effect = lower value 1 | locus YDR069C, strain doa4, stronger effect = lower value 0.993 | locus YDR101C, strain arx1, stronger effect = lower value 0.989 | locus YDR137W, strain rgp1, stronger effect = lower value 1.02 | locus YDR150W, strain NUM1, stronger effect = lower value 0.973 and 1.01 | locus YDR159W, strain sac3, stronger effect = lower value 0.94 | locus YDR162C, strain NBP2, stronger effect = lower value 0.991 | locus YDR195W, strain ref2 0.956 | locus YDR297W, strain sur2, stronger effect = lower value 1 | locus YDR318W, strain mcm21, stronger effect = lower value 0.99 | locus YDR334W, strain swr1, stronger effect = lower value 1 | locus YDR335W, strain msn5, stronger effect = lower value 1.02 | locus YDR388W, stronger effect = lower value 0.994 | locus YDR392W, strain spt3, stronger effect = lower value 0.977 | locus YDR502C, strain sam2, stronger effect = lower value 1 | locus YEL003W, strain gim4, stronger effect = lower value 0.997 | locus YEL037C, strain rad23, stronger effect = lower value 1.02 | locus YEL061C, strain CIN8 (second series), stronger effect = lower value 0.988 | locus YEL061C, strain CIN8, stronger effect = lower value 0.991 | locus YER002W, strain NOP16, stronger effect = lower value 0.986 | locus YER015W, strain faa2, stronger effect = lower value 1 | locus YER016W, strain bim1, stronger effect = lower value 1.02 | locus YER110C, stronger effect = lower value 0.969 | locus YER111C, strain swi4, stronger effect = lower value 1.01 | locus YER155C, strain BEM2 (second series), stronger effect = lower value 0.984 | locus YER155C, strain BEM2, stronger effect = lower value 1.02 | locus YER167W, strain BCK2, stronger effect = lower value 0.995 | locus YFR010W, strain ubp6, stronger effect = lower value 0.984 | locus YGL078C, strain dbp3, stronger effect = lower value 0.988 | locus YGL086W, strain mad1, stronger effect = lower value 0.994 | locus YGL167C, strain pmr1, stronger effect = lower value 1.01 | locus YGL173C, strain kem1, stronger effect = lower value 0.976 | locus YGL227W, strain vid30, stronger effect = lower value 0.998 | locus YGL240W, strain doc1, stronger effect = lower value 0.974 | locus YGL248W, strain PDE1, stronger effect = lower value 0.978 | locus YGL253W, strain hxk2, stronger effect = lower value 1.02 | locus YGR078C, strain PAC10, stronger effect = lower value 0.991 | locus YGR135W, strain pre9, stronger effect = lower value 0.983 | locus YGR229C, strain SMI1, stronger effect = lower value 1 | locus YGR252W, strain gcn5, stronger effect = lower value 0.945 | locus YHR013C, strain ard1, stronger effect = lower value 1.03 | locus YHR027C, strain rpn1, stronger effect = lower value 0.996 | locus YHR030C, strain SLT2, stronger effect = lower value 0.986 and 0.989 | locus YHR079C, strain IRE1 (second series), stronger effect = lower value 0.994 | locus YHR079C, strain IRE1, stronger effect = lower value 1.05 | locus YHR094C, strain hxt1, stronger effect = lower value 0.996 | locus YHR129C, strain ARP1, stronger effect = lower value 0.993 | locus YHR142W, strain chs7, stronger effect = lower value 1.03 | locus YHR200W, strain rpn10, stronger effect = lower value 0.989 | locus YIL066C, strain RNR3, stronger effect = lower value 0.982 | locus YIL073C, strain SPO22, stronger effect = lower value 0.935 | locus YIL125W, strain kgd1, stronger effect = lower value 0.995 | locus YIR030C, strain dcg1, stronger effect = lower value 0.98 | locus YJL092W, strain hpr5, stronger effect = lower value 1.01 | locus YJL095W, strain BCK1 (second series), stronger effect = lower value 1.01 | locus YJL095W, strain BCK1, stronger effect = lower value 1.02 and 1 | locus YJL115W, strain asf1, stronger effect = lower value 1.02 | locus YJL129C, strain trk1, stronger effect = lower value 1.04 | locus YJL134W, strain LCB3, stronger effect = lower value 0.985 | locus YJL154C, strain vps35, stronger effect = lower value 0.996 | locus YJL164C, strain tpk1, stronger effect = lower value 0.998 | locus YJL166W, strain qcr8, stronger effect = lower value 0.998 | locus YJL168C, strain set2, stronger effect = lower value 1 | locus YJL187C, strain SWE1 (second series), stronger effect = lower value 0.973 | locus YJR043C, strain POL32, stronger effect = lower value 1 | locus YJR066W, strain TOR1, stronger effect = lower value 0.968 | locus YJR075W, strain HOC1, stronger effect = lower value 0.99 and 1.01 | locus YKL009W, strain mrt4, stronger effect = lower value 0.999
